Measured values from PubChem BioAssay (NCI).
About 83,000 compounds went through this panel and 20% of them were active in at least one assay; those are over-represented in the sample as a whole.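 Assay: single dose, 48 h. Readout: percent growth (0 = no net growth; negative = cell death). Active: <10.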 Activity calls are given as the source filed them.

Key:
Experiment in all cases: NCI-60 one-dose screen, 48 h (100 = growth as untreated, 0 = no growth, -100 = all killed)
HCT-15 colon = conditions: 10 µM unless noted
HT29 colon = conditions: 10 µM unless noted
SNB-75 CNS = conditions: 10 µM unless noted
SNB-19 CNS = conditions: 10 µM unless noted
PC-3 prostate = conditions: 10 µM unless noted
SK-MEL-5 melanoma = conditions: 10 µM unless noted
UACC-62 melanoma = conditions: 10 µM unless noted
LOX IMVI melanoma = conditions: 10 µM
SK-MEL-28 melanoma = conditions: 10 µM unless noted
SK-MEL-2 melanoma = conditions: 10 µM unless noted
SN12C renal = conditions: 10 µM unless noted
UO-31 renal = conditions: 10 µM unless noted
TK-10 renal = conditions: 10 µM unless noted
ACHN renal = conditions: 10 µM unless noted
CAKI-1 renal = conditions: 10 µM unless noted
A498 renal = conditions: 10 µM unless noted
CCRF-CEM leukemia = conditions: 10 µM unless noted
MOLT-4 leukemia = conditions: 10 µM unless noted
U251 CNS = conditions: 10 µM unless noted
EKVX NSCLC = conditions: 10 µM unless noted

Measured: growth

COc1ccc(C(Cn2ccnc2)Sc2ccc(Cl)c(Cl)c2)cc1 (stereo unspecified)
inactive: HCT-15 colon 79.7% | HT29 colon 59.6% | SNB-75 CNS 89.2% | SNB-19 CNS 98.6% | PC-3 prostate 63.1% | SK-MEL-5 melanoma 66.5% | UACC-62 melanoma 77.6% | LOX IMVI melanoma 84.4% | SK-MEL-28 melanoma 85.3% | SK-MEL-2 melanoma 104% | SN12C renal 88.6% | UO-31 renal 45.2% | TK-10 renal 96.7% | ACHN renal 83.4% | CAKI-1 renal 62.3% | A498 renal 67.8% | CCRF-CEM leukemia 79.3% | MOLT-4 leukemia 64.1%

O=C(NOC(=O)c1ccccc1)c1ccccc1
inactive: HCT-15 colon 101% | HT29 colon 110% | SNB-75 CNS 108% | SNB-19 CNS 109% | U251 CNS 105% | SK-MEL-5 melanoma 105% | UACC-62 melanoma 109% | LOX IMVI melanoma 100% | SK-MEL-28 melanoma 119% | SK-MEL-2 melanoma 97% | EKVX NSCLC 95.7% | SN12C renal 108% | TK-10 renal 97.8% | ACHN renal 101% | CAKI-1 renal 86.5% | A498 renal 94.6% | CCRF-CEM leukemia 70.6%

Oc1ccc(Cl)cc1C(c1cc(Cl)ccc1O)C(Cl)(Cl)Cl
active: HCT-15 colon 3.95% | HT29 colon 4.03% | SNB-75 CNS 4.39% | LOX IMVI melanoma -62.8% | SN12C renal -4.47%
inactive: SNB-19 CNS 24% | U251 CNS 11.8% | SK-MEL-5 melanoma 29.1% | SK-MEL-28 melanoma 38.8% | SK-MEL-2 melanoma 49.2% | EKVX NSCLC 13.7% | UO-31 renal 40.8% | TK-10 renal 77.5% | CAKI-1 renal 36.8% | A498 renal 23.4% | CCRF-CEM leukemia 19.1%

CCCOC(=O)c1nc(N(CC2CCCCC2)C(=O)NC)sc1/N=C/c1ccccc1
inactive: SNB-19 CNS 24.5% | SK-MEL-28 melanoma 35% | SN12C renal 15% | UO-31 renal 23.9% | TK-10 renal 52.5% | ACHN renal 17.4% | CAKI-1 renal 31.7% | A498 renal 63.5%
active: HCT-15 colon -70.3% | HT29 colon -37.7% | SNB-75 CNS -11.1% | U251 CNS 5.96% | SK-MEL-5 melanoma -11.9% | UACC-62 melanoma 4.74% | EKVX NSCLC 9.94% | CCRF-CEM leukemia 2.45% | MOLT-4 leukemia 3.07%

CN(C)c1ccc(/C=C/c2nccc3ccccc23)cc1
inactive: HCT-15 colon 66.4% | HT29 colon 98.6% | SNB-75 CNS 98.8% | SNB-19 CNS 79.4% | PC-3 prostate 83.4% | SK-MEL-5 melanoma 86.7% | UACC-62 melanoma 60.9% | LOX IMVI melanoma 87.8% | SK-MEL-28 melanoma 89.4% | UO-31 renal 58.4% | TK-10 renal 88.2% | ACHN renal 87.1% | CAKI-1 renal 73.6%

COc1ccc2nc3cc([N+](=O)[O-])ccc3c(NNc3ccccc3)c2c1
inactive: HCT-15 colon 69.4% | HT29 colon 94% | SNB-75 CNS 23.5% | SNB-19 CNS 73% | U251 CNS 29.1% | SK-MEL-5 melanoma 88.5% | UACC-62 melanoma 74.6% | LOX IMVI melanoma 84.2% | SK-MEL-28 melanoma 97.1% | SK-MEL-2 melanoma 74.9% | EKVX NSCLC 83.1% | SN12C renal 92.4% | UO-31 renal 91.4% | TK-10 renal 60% | CAKI-1 renal 86.1% | CCRF-CEM leukemia 90.6%

COc1cc(OC)c(/C=C/c2c3ccccc3cc[n+]2C)c(OC)c1
inactive: HCT-15 colon 97.9% | SNB-75 CNS 12.3% | SNB-19 CNS 35.8% | PC-3 prostate 19.2% | UACC-62 melanoma 15.7% | SK-MEL-28 melanoma 30.1% | SK-MEL-2 melanoma 20.4% | SN12C renal 14.2% | UO-31 renal 75.5% | TK-10 renal 42.1% | ACHN renal 71.5% | CAKI-1 renal 67.8% | A498 renal 36.6% | CCRF-CEM leukemia 18.2% | MOLT-4 leukemia 14.7%
active: HT29 colon 1.89% | SK-MEL-5 melanoma -14% | LOX IMVI melanoma -39.1%

Clc1ccc(-n2ncc3c(NCCCN4CCOCC4)ncnc32)cc1
inactive: HCT-15 colon 96.6% | HT29 colon 105% | SNB-75 CNS 89.6% | SNB-19 CNS 102% | U251 CNS 93.1% | SK-MEL-5 melanoma 83.5% | UACC-62 melanoma 110% | LOX IMVI melanoma 88.8% | SK-MEL-28 melanoma 94.6% | SK-MEL-2 melanoma 108% | EKVX NSCLC 92.9% | SN12C renal 99.1% | UO-31 renal 79.6% | TK-10 renal 107% | CAKI-1 renal 107% | A498 renal 104% | CCRF-CEM leukemia 94.4% | MOLT-4 leukemia 97.7%

CCCCCC/C=C1\CCC(CN2CCCC2)C1=O (stereo unspecified)
inactive: HCT-15 colon 77.1% | HT29 colon 120% | SNB-75 CNS 90.9% | SNB-19 CNS 92.6% | PC-3 prostate 89.7% | SK-MEL-5 melanoma 96.9% | UACC-62 melanoma 99.2% | LOX IMVI melanoma 59.8% | SK-MEL-2 melanoma 114% | EKVX NSCLC 113% | SN12C renal 103% | UO-31 renal 90.4% | TK-10 renal 124% | CAKI-1 renal 102% | A498 renal 94.1% | CCRF-CEM leukemia 33.1%

CSc1nc(C)c(C(=O)CCN2CCN(c3ccccn3)CC2)s1
inactive: HCT-15 colon 97.3% | HT29 colon 102% | SNB-75 CNS 103% | SNB-19 CNS 96.1% | PC-3 prostate 94.3% | SK-MEL-5 melanoma 101% | UACC-62 melanoma 98.7% | SK-MEL-28 melanoma 106% | SN12C renal 97.6% | UO-31 renal 82.9% | TK-10 renal 118% | ACHN renal 101% | CAKI-1 renal 100% | A498 renal 88.4%

O=C(/C(Cl)=N/O)c1ccc(-c2ccccc2)cc1
inactive: HCT-15 colon 94.5% | HT29 colon 80.1% | SNB-75 CNS 113% | SNB-19 CNS 105% | U251 CNS 96.1% | SK-MEL-5 melanoma 98.7% | UACC-62 melanoma 97.9% | SK-MEL-28 melanoma 110% | SK-MEL-2 melanoma 110% | SN12C renal 103% | UO-31 renal 57.9% | TK-10 renal 106% | ACHN renal 86.8% | CAKI-1 renal 91.1% | A498 renal 123% | MOLT-4 leukemia 83.3%
active: LOX IMVI melanoma -41.5% | CCRF-CEM leukemia 8.56%

CN(C)c1ccc2cc3c(cc2c1)Oc1ccccc1N3.[Cl][Zn][Cl]
active: UO-31 renal 5.78%
inactive: HCT-15 colon 48.5% | HT29 colon 97.3% | SNB-75 CNS 103% | SNB-19 CNS 114% | U251 CNS 78.7% | SK-MEL-5 melanoma 70.6% | UACC-62 melanoma 65% | LOX IMVI melanoma 32% | SK-MEL-2 melanoma 89.5% | EKVX NSCLC 89.9% | SN12C renal 89.3% | TK-10 renal 77.4% | ACHN renal 70.9% | CAKI-1 renal 54.2% | A498 renal 115% | CCRF-CEM leukemia 31.4% | MOLT-4 leukemia 24.7%

N#CC1c2ccccc2C=CN1C(=O)CCCl (stereo unspecified)
active: ACHN renal -6.33% | CCRF-CEM leukemia 8.12%
inactive: HCT-15 colon 84.9% | HT29 colon 78.3% | SNB-75 CNS 75.9% | SNB-19 CNS 107% | PC-3 prostate 104% | SK-MEL-5 melanoma 101% | UACC-62 melanoma 106% | LOX IMVI melanoma 32.6% | SK-MEL-28 melanoma 105% | SN12C renal 107% | UO-31 renal 60.6% | TK-10 renal 14.9% | A498 renal 132% | MOLT-4 leukemia 81.3%

O=C1C=C(Cl)C(=O)c2ccccc21
inactive: HCT-15 colon 98.9% | HT29 colon 119% | SNB-75 CNS 71.4% | SNB-19 CNS 97.4% | PC-3 prostate 81.7% | UACC-62 melanoma 98.2% | SK-MEL-28 melanoma 116% | SN12C renal 101% | UO-31 renal 60.8% | TK-10 renal 152% | CAKI-1 renal 90.6% | A498 renal 118% | CCRF-CEM leukemia 53.3% | MOLT-4 leukemia 37.4%

O=[N+]([O-])c1ccc(Oc2ccccc2Cl)c([N+](=O)[O-])c1
inactive: HCT-15 colon 77% | HT29 colon 90.2% | SNB-75 CNS 83.2% | SNB-19 CNS 95.7% | U251 CNS 88.4% | SK-MEL-5 melanoma 95.1% | LOX IMVI melanoma 44.2% | SK-MEL-28 melanoma 103% | EKVX NSCLC 104% | SN12C renal 90.4% | UO-31 renal 81.9% | TK-10 renal 98.7% | ACHN renal 100% | CAKI-1 renal 82.7% | A498 renal 84.7% | CCRF-CEM leukemia 57.8% | MOLT-4 leukemia 22.7%

O=C1c2ccccc2Cc2cccc(Cl)c21
inactive: HCT-15 colon 97.4% | HT29 colon 87.7% | SNB-75 CNS 117% | SNB-19 CNS 100% | U251 CNS 101% | SK-MEL-5 melanoma 96.2% | UACC-62 melanoma 98.9% | LOX IMVI melanoma 93.9% | SK-MEL-2 melanoma 87.5% | EKVX NSCLC 104% | UO-31 renal 82.9% | TK-10 renal 89.6% | ACHN renal 98.9% | CAKI-1 renal 99.1% | A498 renal 64.3% | CCRF-CEM leukemia 98.8% | MOLT-4 leukemia 39.6%

Cc1ccc2c(c1)sc(-c1ccc(N(C)C)cc1)[n+]2C
active: HT29 colon 4.16% | U251 CNS -2.09% | SK-MEL-5 melanoma -76.6% | UACC-62 melanoma 8.89% | LOX IMVI melanoma 1.78% | EKVX NSCLC 6.29% | SN12C renal 3.59% | A498 renal -6.25%
inactive: HCT-15 colon 68.7% | SNB-75 CNS 14.2% | SNB-19 CNS 16.1% | SK-MEL-28 melanoma 30.8% | UO-31 renal 65.1% | TK-10 renal 14.8% | ACHN renal 63.6% | CAKI-1 renal 72.3% | CCRF-CEM leukemia 10.7%

CCSc1nc2ccccc2o1
inactive: HCT-15 colon 102% | HT29 colon 113% | SNB-75 CNS 88.2% | SNB-19 CNS 99.9% | U251 CNS 101% | SK-MEL-5 melanoma 108% | UACC-62 melanoma 102% | LOX IMVI melanoma 103% | SK-MEL-28 melanoma 113% | EKVX NSCLC 104% | SN12C renal 88.9% | UO-31 renal 79.4% | TK-10 renal 102% | ACHN renal 99% | CAKI-1 renal 87.9% | A498 renal 83.6% | CCRF-CEM leukemia 97.5% | MOLT-4 leukemia 100%

CC(O)C(O)C(O)C(O)C(O)C(=O)NNc1ccccc1 (stereo unspecified)
inactive: HCT-15 colon 78.6% | HT29 colon 104% | SNB-75 CNS 82.6% | SNB-19 CNS 97.1% | U251 CNS 97.6% | SK-MEL-5 melanoma 107% | UACC-62 melanoma 30.5% | LOX IMVI melanoma 48.1% | SK-MEL-28 melanoma 103% | SK-MEL-2 melanoma 106% | SN12C renal 90.5% | UO-31 renal 70.6% | TK-10 renal 110% | ACHN renal 67% | CAKI-1 renal 77.1% | A498 renal 69.7% | CCRF-CEM leukemia 59.6% | MOLT-4 leukemia 101%
